{"source": "PubChem BioAssay AID1315", "about": "(University of Pittsburgh Molecular Library Screening Center, 2008)", "note": "The list shows a part of the results. Unmarked numbers belong to inactive results. How the calls were made is not given here."}
{"experiment": "fluorescence polarization interference in PKD1 assay, artefact control for PKD1 inhibitor project, biochemical, 140K library (AID 1315)", "conditions": "PKD1 FP assay interference counter-screen, at 10 µM, stronger effect = higher value", "units": {"inhibition": "%"}}
{"smiles": "Cc1ccc(NC(=O)C2CCCN(S(=O)(=O)c3c(C)noc3C)C2)c(C)c1", "note": "(stereo not drawn)", "inhibition": -13.6}
{"smiles": "COc1ccc(Nc2cc(C)nc(-n3nc(C)cc3C)n2)cc1", "inhibition": -21.9}
{"smiles": "COc1ccccc1C(=O)NN1C(=O)C2C3C=CC(O3)C2C1=O", "note": "(stereo not drawn)", "inhibition": -4.38}
